Laboratory results from ChEMBL document CHEMBL2218924, “A broad activity screen in support of a chemogenomic map for kinase signalling research and drug discovery” (Biochem J, 2013).

Tests used:
[1] = molecular target: Calcium/calmodulin-dependent protein kinase type 1 (Homo sapiens) (UniProt Q14012); conditions: at 1 µM
[2] = molecular target: Calcium/calmodulin-dependent protein kinase type 1 (Homo sapiens) (UniProt Q14012); conditions: at 10 µM
[3] = molecular target: Calcium/calmodulin-dependent protein kinase type II subunit beta (Homo sapiens) (UniProt Q13554); conditions: at 1 µM
Chain of Calcium/calmodulin-dependent protein kinase type II subunit beta (Homo sapiens) (Q13554 whole entry): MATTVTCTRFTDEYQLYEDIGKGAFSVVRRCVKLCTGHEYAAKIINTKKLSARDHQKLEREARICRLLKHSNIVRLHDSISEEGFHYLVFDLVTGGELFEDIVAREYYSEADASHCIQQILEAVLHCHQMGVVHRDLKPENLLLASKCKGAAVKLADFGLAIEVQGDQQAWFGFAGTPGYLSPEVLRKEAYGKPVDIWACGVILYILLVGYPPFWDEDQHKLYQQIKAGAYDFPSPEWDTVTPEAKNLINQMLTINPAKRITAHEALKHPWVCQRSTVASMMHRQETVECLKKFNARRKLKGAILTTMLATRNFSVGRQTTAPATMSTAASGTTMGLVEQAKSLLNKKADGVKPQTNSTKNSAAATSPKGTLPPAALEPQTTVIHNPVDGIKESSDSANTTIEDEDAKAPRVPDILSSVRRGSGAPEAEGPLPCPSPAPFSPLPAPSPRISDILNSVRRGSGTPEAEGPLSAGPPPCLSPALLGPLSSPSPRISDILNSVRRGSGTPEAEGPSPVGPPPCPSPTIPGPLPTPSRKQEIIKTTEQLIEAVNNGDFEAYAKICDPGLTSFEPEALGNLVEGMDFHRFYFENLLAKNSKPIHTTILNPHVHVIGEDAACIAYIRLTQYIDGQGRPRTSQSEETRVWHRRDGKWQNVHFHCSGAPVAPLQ

[4] = molecular target: Calcium/calmodulin-dependent protein kinase type II subunit beta (Homo sapiens) (UniProt Q13554); conditions: at 10 µM
[5] = molecular target: Calcium/calmodulin-dependent protein kinase type II subunit gamma (Homo sapiens) (UniProt Q13555); conditions: at 1 µM
Chain of Calcium/calmodulin-dependent protein kinase type II subunit gamma (Homo sapiens) (Q13555 whole entry): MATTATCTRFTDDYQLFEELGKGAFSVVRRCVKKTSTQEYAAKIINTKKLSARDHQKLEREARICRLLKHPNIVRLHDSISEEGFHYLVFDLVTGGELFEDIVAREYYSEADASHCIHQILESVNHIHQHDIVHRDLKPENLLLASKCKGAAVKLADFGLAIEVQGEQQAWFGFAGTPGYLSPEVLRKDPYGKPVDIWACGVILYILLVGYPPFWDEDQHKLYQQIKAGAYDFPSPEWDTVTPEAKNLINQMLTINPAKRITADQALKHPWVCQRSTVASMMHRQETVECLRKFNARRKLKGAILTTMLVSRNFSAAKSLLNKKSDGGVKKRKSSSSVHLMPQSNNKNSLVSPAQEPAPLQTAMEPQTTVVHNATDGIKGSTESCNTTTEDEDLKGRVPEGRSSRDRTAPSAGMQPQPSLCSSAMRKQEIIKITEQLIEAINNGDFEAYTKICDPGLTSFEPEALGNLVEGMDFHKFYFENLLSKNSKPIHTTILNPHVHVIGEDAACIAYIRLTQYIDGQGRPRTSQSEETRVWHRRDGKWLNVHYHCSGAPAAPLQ

[6] = molecular target: Calcium/calmodulin-dependent protein kinase type II subunit gamma (Homo sapiens) (UniProt Q13555); conditions: at 10 µM
[7] = molecular target: Calcium/calmodulin-dependent protein kinase type II subunit delta (Homo sapiens) (UniProt Q13557); conditions: at 1 µM
Chain of Calcium/calmodulin-dependent protein kinase type II subunit delta (Homo sapiens) (Q13557 whole entry): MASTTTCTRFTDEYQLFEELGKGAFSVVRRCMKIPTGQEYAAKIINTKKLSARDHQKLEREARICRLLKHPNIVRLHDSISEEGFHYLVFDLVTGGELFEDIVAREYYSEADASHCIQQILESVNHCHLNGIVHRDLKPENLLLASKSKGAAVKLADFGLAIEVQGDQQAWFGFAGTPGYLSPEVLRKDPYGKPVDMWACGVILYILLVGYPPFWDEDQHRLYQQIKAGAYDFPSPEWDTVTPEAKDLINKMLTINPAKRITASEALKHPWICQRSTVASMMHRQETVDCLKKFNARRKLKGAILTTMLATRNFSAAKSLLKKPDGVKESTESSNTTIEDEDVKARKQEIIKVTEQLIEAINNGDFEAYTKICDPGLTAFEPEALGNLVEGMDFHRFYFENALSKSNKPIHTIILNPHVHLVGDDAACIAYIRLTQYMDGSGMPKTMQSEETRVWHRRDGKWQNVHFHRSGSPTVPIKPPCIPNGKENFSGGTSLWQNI

[8] = molecular target: Calcium/calmodulin-dependent protein kinase type II subunit delta (Homo sapiens) (UniProt Q13557); conditions: at 10 µM
[9] = molecular target: T1, Calcium/calmodulin-dependent protein kinase type IV (Homo sapiens) (UniProt Q16566); conditions: at 1 µM
T1 sequence (whole entry): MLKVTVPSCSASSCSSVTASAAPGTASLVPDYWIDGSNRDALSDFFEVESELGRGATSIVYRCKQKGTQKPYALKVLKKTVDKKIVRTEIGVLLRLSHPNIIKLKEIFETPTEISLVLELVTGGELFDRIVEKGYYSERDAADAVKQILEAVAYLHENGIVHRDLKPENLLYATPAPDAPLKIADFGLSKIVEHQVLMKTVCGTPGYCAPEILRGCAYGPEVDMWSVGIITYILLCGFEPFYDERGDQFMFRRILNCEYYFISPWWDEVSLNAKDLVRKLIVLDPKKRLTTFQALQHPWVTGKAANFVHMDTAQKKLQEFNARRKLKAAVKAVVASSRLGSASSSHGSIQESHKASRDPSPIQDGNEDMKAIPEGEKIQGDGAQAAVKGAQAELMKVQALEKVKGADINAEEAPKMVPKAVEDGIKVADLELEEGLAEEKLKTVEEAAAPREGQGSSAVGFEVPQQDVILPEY

[10] = molecular target: T1, Calcium/calmodulin-dependent protein kinase type IV (Homo sapiens); conditions: at 10 µM
[11] = molecular target: Death-associated protein kinase 1 (Homo sapiens) (UniProt P53355); conditions: at 10 µM
Chain of Death-associated protein kinase 1 (Homo sapiens) (P53355 whole entry, looked up): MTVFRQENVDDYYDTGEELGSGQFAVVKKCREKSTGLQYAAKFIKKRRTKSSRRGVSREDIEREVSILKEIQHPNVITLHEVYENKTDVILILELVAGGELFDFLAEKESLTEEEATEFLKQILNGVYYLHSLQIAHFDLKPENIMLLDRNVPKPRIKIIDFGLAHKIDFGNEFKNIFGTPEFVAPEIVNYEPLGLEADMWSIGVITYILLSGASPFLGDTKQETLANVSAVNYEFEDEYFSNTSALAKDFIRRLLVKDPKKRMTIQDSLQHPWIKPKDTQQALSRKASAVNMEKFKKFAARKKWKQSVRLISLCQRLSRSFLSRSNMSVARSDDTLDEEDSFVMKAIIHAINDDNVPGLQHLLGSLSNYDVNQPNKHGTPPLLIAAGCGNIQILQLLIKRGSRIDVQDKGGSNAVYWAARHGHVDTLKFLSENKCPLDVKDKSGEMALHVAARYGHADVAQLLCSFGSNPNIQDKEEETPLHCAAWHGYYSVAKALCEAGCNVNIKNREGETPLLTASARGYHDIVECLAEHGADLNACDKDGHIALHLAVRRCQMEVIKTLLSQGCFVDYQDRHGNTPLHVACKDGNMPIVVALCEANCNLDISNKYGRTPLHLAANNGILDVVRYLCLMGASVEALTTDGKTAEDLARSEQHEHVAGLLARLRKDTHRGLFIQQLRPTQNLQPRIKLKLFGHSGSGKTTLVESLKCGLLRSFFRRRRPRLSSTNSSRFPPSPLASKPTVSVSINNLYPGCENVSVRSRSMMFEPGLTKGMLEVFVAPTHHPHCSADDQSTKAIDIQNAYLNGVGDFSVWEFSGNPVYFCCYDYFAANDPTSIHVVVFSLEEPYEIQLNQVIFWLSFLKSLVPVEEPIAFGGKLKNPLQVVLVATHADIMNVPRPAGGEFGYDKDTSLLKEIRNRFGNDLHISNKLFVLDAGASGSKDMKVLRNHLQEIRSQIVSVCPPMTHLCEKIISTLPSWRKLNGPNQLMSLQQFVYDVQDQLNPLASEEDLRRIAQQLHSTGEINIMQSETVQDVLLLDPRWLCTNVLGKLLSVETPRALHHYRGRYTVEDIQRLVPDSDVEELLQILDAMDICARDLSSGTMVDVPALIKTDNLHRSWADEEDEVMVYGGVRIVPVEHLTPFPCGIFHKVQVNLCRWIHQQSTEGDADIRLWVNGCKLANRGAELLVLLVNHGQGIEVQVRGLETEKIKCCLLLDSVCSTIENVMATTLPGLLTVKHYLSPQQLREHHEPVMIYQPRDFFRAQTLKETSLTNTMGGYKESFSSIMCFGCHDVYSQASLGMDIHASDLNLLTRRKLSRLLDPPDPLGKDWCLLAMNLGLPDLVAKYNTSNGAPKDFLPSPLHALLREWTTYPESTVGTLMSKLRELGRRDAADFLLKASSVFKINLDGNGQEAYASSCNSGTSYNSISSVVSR

[12] = molecular target: Death-associated protein kinase 2 (Homo sapiens) (UniProt Q9UIK4); conditions: at 1 µM
Chain of Death-associated protein kinase 2 (Homo sapiens) (Q9UIK4 whole entry, looked up): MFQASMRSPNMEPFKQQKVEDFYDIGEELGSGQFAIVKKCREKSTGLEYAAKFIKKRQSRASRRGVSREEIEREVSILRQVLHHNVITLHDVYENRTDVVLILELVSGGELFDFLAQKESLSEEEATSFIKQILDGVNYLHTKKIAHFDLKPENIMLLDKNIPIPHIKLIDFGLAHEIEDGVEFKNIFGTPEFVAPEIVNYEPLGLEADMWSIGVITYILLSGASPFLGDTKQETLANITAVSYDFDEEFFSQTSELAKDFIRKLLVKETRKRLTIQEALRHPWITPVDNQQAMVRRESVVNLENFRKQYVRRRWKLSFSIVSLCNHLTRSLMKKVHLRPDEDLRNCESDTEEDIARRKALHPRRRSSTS

[13] = molecular target: Death-associated protein kinase 2 (Homo sapiens) (UniProt Q9UIK4); conditions: at 10 µM
[14] = molecular target: T2, Serine/threonine-protein kinase DCLK2 (Homo sapiens) (UniProt Q8N568); conditions: at 1 µM
T2 sequence (whole entry): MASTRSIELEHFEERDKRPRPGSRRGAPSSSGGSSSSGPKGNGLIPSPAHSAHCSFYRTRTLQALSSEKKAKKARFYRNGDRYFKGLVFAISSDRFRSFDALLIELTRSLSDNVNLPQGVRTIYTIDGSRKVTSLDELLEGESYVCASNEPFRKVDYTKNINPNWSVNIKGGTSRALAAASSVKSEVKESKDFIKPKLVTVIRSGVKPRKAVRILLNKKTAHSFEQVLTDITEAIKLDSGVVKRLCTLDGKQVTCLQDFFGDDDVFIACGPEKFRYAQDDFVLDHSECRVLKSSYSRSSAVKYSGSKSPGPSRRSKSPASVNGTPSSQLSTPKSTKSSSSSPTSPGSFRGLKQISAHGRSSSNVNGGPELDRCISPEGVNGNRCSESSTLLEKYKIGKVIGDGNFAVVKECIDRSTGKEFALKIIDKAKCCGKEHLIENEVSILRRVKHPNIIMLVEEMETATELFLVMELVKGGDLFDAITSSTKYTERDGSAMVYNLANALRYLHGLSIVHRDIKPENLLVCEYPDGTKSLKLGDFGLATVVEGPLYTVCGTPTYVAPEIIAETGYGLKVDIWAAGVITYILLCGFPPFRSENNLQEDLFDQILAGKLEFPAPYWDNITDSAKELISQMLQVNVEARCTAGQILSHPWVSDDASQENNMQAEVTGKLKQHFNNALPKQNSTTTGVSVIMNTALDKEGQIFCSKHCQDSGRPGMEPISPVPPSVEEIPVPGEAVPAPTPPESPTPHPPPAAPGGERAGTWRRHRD

[15] = molecular target: T2, Serine/threonine-protein kinase DCLK2 (Homo sapiens); conditions: at 10 µM
[16] = molecular target: T3, Discoidin domain-containing receptor 2 (Homo sapiens) (UniProt Q16832); conditions: at 1 µM
T3 sequence (whole entry): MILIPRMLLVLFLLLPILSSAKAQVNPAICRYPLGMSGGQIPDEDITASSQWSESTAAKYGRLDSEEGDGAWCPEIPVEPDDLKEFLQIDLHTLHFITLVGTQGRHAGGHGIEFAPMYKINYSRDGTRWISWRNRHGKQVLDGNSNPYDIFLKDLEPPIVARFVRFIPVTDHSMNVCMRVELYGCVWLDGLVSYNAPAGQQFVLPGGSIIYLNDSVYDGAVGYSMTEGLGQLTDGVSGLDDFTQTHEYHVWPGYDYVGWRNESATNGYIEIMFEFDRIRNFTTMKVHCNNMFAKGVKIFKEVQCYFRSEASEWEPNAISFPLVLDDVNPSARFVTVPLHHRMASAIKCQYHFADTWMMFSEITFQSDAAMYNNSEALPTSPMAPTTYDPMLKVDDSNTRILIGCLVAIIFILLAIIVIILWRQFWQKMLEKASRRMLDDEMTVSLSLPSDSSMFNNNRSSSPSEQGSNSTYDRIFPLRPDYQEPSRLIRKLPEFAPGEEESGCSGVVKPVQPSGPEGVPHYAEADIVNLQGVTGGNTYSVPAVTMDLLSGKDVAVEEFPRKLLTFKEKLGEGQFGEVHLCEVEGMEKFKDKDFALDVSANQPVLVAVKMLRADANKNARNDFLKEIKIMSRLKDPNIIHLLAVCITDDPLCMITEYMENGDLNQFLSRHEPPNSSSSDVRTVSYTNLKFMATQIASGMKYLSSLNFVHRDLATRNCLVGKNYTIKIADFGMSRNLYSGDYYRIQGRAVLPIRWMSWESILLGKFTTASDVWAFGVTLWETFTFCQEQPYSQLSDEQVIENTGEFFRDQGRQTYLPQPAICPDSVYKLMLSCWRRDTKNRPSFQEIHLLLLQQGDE

[17] = molecular target: T3, Discoidin domain-containing receptor 2 (Homo sapiens); conditions: at 10 µM
[18] = molecular target: T4, Myotonin-protein kinase (Homo sapiens) (UniProt Q09013); conditions: at 1 µM
T4 sequence (whole entry): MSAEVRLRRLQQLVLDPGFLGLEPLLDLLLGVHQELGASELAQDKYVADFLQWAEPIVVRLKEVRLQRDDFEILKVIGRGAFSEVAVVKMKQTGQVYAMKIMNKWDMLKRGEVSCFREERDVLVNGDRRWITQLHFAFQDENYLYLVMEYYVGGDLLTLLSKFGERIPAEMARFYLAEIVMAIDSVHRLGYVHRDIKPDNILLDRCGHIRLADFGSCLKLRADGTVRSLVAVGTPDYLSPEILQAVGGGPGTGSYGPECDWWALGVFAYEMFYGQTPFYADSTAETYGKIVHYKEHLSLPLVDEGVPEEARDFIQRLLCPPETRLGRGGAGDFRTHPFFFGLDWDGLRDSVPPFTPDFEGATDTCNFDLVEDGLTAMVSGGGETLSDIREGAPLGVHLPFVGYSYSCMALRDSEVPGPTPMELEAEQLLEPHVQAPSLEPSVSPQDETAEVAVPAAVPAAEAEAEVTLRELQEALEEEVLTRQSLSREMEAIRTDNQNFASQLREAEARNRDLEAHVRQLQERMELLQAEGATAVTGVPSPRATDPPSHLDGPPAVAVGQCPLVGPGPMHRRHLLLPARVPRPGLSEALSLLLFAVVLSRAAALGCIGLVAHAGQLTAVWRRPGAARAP

[19] = molecular target: T4, Myotonin-protein kinase (Homo sapiens); conditions: at 10 µM
[20] = molecular target: T5, Serine/threonine-protein kinase 17A (Homo sapiens) (UniProt Q9UEE5); conditions: at 1 µM
T5 sequence (whole entry): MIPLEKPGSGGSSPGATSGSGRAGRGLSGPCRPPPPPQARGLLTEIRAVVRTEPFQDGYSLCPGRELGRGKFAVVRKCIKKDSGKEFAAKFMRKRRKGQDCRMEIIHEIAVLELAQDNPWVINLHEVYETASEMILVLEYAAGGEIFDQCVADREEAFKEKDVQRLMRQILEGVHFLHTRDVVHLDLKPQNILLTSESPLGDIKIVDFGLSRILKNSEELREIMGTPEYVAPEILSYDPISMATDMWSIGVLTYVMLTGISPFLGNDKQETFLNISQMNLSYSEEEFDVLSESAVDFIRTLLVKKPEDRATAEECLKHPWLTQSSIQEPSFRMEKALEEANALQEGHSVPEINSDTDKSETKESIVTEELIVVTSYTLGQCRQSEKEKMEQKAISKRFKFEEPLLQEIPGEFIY

Chain of Calcium/calmodulin-dependent protein kinase type 1 (Homo sapiens) (Q14012 whole entry, looked up): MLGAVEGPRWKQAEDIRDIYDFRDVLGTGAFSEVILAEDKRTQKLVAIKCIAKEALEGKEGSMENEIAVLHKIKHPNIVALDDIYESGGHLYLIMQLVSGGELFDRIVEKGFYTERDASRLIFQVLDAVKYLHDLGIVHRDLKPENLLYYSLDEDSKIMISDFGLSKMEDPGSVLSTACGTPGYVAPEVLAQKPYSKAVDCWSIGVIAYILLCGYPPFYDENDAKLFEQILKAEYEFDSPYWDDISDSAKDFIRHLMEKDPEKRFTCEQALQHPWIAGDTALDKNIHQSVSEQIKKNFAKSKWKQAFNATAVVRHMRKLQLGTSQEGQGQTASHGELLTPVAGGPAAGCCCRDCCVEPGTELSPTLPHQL

Compound	residual activity [1] [%]	residual activity [2] [%]	residual activity [3] [%]	residual activity [4] [%]	residual activity [5] [%]	residual activity [6] [%]	residual activity [7] [%]	residual activity [8] [%]	residual activity [9] [%]	residual activity [10] [%]	residual activity [11] [%]	residual activity [12] [%]	residual activity [13] [%]	residual activity [14] [%]	residual activity [15] [%]	residual activity [16] [%]	residual activity [17] [%]	residual activity [18] [%]	residual activity [19] [%]	residual activity [20] [%]
Oc1ccc(Nc2nc(-c3ccc(Cl)cc3)cs2)cc1	94	53	98	92	98	89	102	98	102	114	107	101	107	123	179	97	104	100	98	119
CCOc1cc2ncnc(Nc3cccc(Br)c3)c2cc1OCC	107	84	91	64	82	40	85	38	97	93	85	105	102	84	66	93	66	109	135	113
O=C(Nc1cccc(Nc2cc(Nc3cccc(C(F)(F)F)c3)ncn2)c1)C1CC1	114	57	91	86	98	74	97	67	116	94	100	91	91	92	109	81	94	100	106	81
CC#CC(=O)Nc1cc2c(Nc3ccc(F)c(Cl)c3)ncnc2cn1	98	80	91	84	108	93	107	97	121	87	90	88	104	77	96	96	93	113	115	105
COc1cc2ncnc(N3CCN(C(=O)Nc4ccc(Oc5ccccc5)cc4)CC3)c2cc1OC	104	97	80	89	111	100	104	93	122	97	102	93	112	98	242	106	117	115	142	120
O=C1c2ccccc2-[n+]2ccc3c([nH]c4ccccc43)c21	81	68	92	76	103	78	95	81	102	93	84	95	96	105	94	78	84	101	80	104
